Screening results deposited in PubChem by National Center for Advancing Translational Sciences (NCATS).
An excerpt weighted towards active compounds, which were near 2.8% of everything screened.
POLI inh: inhibitors of human DNA polymerase iota. Q9UNA4. Pol iota fluorescent replication assay, 10 min. Potency, µM (series often up to 115 µM), actives largely listed as inhibitors. 1% of 390,000 active
Target sequence (Q9UNA4 whole entry, looked up): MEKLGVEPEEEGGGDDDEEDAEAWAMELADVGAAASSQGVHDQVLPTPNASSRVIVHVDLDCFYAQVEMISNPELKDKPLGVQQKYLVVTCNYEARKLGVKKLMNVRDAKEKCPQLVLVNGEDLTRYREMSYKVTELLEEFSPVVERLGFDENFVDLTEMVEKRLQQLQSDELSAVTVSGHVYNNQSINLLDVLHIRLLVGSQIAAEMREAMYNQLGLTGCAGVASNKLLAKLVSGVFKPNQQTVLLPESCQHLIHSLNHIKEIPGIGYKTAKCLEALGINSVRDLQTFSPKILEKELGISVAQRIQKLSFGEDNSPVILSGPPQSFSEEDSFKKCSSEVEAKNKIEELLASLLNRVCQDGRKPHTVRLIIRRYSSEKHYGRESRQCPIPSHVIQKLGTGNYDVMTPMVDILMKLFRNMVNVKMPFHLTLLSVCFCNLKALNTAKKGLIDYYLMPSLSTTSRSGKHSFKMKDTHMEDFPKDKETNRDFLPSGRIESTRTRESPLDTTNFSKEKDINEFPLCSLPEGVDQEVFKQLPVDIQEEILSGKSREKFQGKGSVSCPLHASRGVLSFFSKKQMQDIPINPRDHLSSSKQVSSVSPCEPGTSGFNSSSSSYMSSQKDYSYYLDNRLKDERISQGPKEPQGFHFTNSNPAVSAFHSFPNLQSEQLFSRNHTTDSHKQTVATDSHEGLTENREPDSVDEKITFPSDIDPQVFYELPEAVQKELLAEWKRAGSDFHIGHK
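Pol iota at 10 nM preincubated 15 min with compounds at room temperature; reaction started with fluorescent substrate, 50 nM final. Fluorescence read kinetically at 0 and 10 min; buffer-only wells as negative control.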
Pol kappa inh: inhibitors of human DNA polymerase kappa; Q9UBT6; purified Pol kappa, fluorescent DNA synthesis assay, 10 min; Potency, µM (doses to about 107 µM), hits mostly inhibitors; 0.53% of 400,000 active; AID 588579
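50 nM final substrate added after 15 min RT preincubation of 10 nM Pol kappa with compound; fluorescence read at 0 and 10 min.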
POLB inh: blocks human DNA polymerase beta activity; P06746; Pol beta primer extension/strand displacement, fluorescence kinetic; Potency, µM (series often up to 114 µM), actives largely listed as inhibitors; 1.3% of 340,000 active
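Enzyme-only controls used 10 nM Pol beta; buffer lacking enzyme served as negative control. Compound preincubated 15 min, then 50 nM substrate added; 0 and 10 min reads at room temperature.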
POLH inh: blocks human DNA polymerase eta activity. Q9Y253. Potency, µM (titrated, usually from 114 µM), actives largely listed as inhibitors. 1.2% of 390,000 active. recombinant Pol eta, fluorescent DNA replication assay
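Pol eta (10 nM) was preincubated with compounds for 15 min at room temperature, after which fluorescent replication substrate (50 nM final) was added to start the reaction. Fluorescence was read kinetically at 0 and 10 min.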
PI5P4Ka inh: inhibitors of human PI5P4K alpha | P48426 | PI5P4Kalpha enzyme, ADP-Glo luminescence, 60 min; stronger effect = lower value | max response, % | 1.2% of 330,000 active | AID 652105; active means max response of -50% or lower; inconclusive means between -30% and -50%; inactive means -30% or higher; further: value at the top dose of about 77 µM
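Compounds were pin-transferred onto PI5P4Kalpha and substrate in HEPES pH 7.4 buffer with EGTA, CHAPS and 5% DMSO. ATP (5 microM final) started the reaction, which ran 60 minutes at room temperature before ADP-Glo detection.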
WRN inhibitor: blocks human WRN helicase. AID 651768. 0.46% of 360,000 active. WRN helicase unwinding, fluorescent forked duplex, kinetic. Potency, µM (doses to about 114 µM), most hits filed as inhibitors; further: nearly all actives have a fitted effect of over 55% in size
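Screening of the MLSMR collection measured strand separation of a quenched forked DNA duplex (100 nM) by 20 nM WRN with 2 mM ATP, all final. Compounds were preincubated with enzyme 15 min at room temperature.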
Of the large screens only hits and unclear results are named; the others gave an inactive call. Unless noted, the call rests on the fitted dose curve; in most records, active means well fitted curve in the direction sought with a large enough effect; inconclusive means small, poorly fitted or top-dose-only effect, or another doubt; inactive means no such curve, though single readings can be large; an effect the other way counts as inactive or inconclusive.

O=C(Nn1c(-c2ccc(Br)cc2)nc2ccccc2c1=O)c1cccnc1	PI5P4Ka inh -56, WRN inhibitor inconclusive
O=[N+]([O-])c1cc(Cl)cc(/C=N\Nc2ccccn2)c1O	PI5P4Ka inh -60.3
COc1ccc(/C=C2\SC(=Nc3ccccc3OC)NC2=O)cc1	POLI inh inconclusive, POLH inh 79µM
COc1ccc(CCNC(=O)c2ccc(N3CCCCS3(=O)=O)cc2)cc1OC	POLI inh 79.4µM, POLB inh inconclusive
Cc1ccc2c(c1)c(=O)c1ccccc1n2CCCC(=O)Nc1cc(Cl)ccc1C	POLB inh inconclusive, POLH inh 79µM (no result: PI5P4Ka inh, WRN inhibitor)
Cc1c(Cl)cccc1NC(=O)CSc1cc(-c2ccccc2)ncn1	none (no result: PI5P4Ka inh, WRN inhibitor)
Cc1cc(C(=O)C(C)Cl)c(C)n1Cc1ccco1 (stereo unspecified)	POLI inh 16µM, Pol kappa inh inconclusive, POLB inh inconclusive, POLH inh 71µM, PI5P4Ka inh inconclusive, WRN inhibitor inconclusive
O=Cc1c(-c2ccc(Cl)cc2)oc2ccc(O)cc12	POLI inh inconclusive, Pol kappa inh inconclusive, POLH inh 44.7µM, PI5P4Ka inh -67.0, WRN inhibitor inconclusive (no result: POLB inh)
O=C(CCN1C(=O)c2ccccc2S1(=O)=O)Nc1ccc(F)c(F)c1F	none (no result: POLB inh)
COc1ccc(C2C=C3CNS(=O)(=O)C3CC2OC(=O)c2ccc(Cl)cc2)cc1 (stereo unspecified)	none (no result: POLB inh, POLH inh, PI5P4Ka inh, WRN inhibitor)
CN(CC(=O)Nc1ccccc1Cl)C(=O)COC(=O)c1ccc([N+](=O)[O-])s1	POLI inh inconclusive, POLH inh 79.4µM (no result: POLB inh)
CCc1ccc(N=C2NC(=O)/C(=C/c3cc(OC)c(O)c(OC)c3)S2)cc1	POLB inh inconclusive, PI5P4Ka inh -54
COc1ccc(-c2coc3cc(O)ccc3c2=O)cc1O	POLI inh inconclusive, Pol kappa inh inconclusive, POLB inh 25µM
CCCCc1nnc(NC(=O)C2CC(=O)N(Cc3ccccc3)C2)s1 (stereo unspecified)	none
O=C(c1nc2ccccn2c1CNCCCn1cccn1)N1CCCC1	none
CS(=O)(=O)N1Cc2cc(C(=O)NCC3CC3)nc(-c3cccc(-c4cccnc4)c3)c2[C@H]1CCO	none (no result: POLI inh, Pol kappa inh, POLB inh, POLH inh)
COc1ccc(C(=O)Nc2cccc(/C=C(\CCC(=O)O)c3nc4ccccc4s3)c2)cc1	POLI inh inconclusive, Pol kappa inh inconclusive, POLB inh inconclusive, POLH inh 56µM, PI5P4Ka inh -56
CC(C)(C)OC(=O)N1CCC(c2c(C(=O)NC3CCN(Cc4ccccc4)CC3)cnn2-c2ccc(F)cc2F)CC1	none (no result: PI5P4Ka inh, WRN inhibitor)
Cc1ccc(SCCC(=O)OC(C(=O)NC(N)=O)C(C)C)cc1 (stereo unspecified)	PI5P4Ka inh -67.3
CCOc1cc(/C=C2\CN(C)C/C(=C\c3ccc(O)c(OCC)c3)C2=O)ccc1O	POLI inh inconclusive, POLH inh 44.7µM
O=C(COC(=O)c1ccc(Cl)nc1)Nc1ncc(Cl)cc1Cl	POLB inh inconclusive, POLH inh 35.5µM
CC(=O)Nc1cccc(OCC(=O)Nc2sccc2C(N)=O)c1	POLI inh 50µM, POLH inh inconclusive
Cc1ccc(Cl)cc1NC(=O)CSC1=Nc2ccccc2C2=NC(Cc3ccccc3)C(=O)N12 (stereo unspecified)	none (no result: PI5P4Ka inh, WRN inhibitor)
O=C(C[n+]1cc(Br)cc2ccccc21)c1ccc(O)c(O)c1	POLI inh inconclusive, Pol kappa inh 2.82µM (no result: POLB inh, POLH inh, PI5P4Ka inh, WRN inhibitor)
CC(C)c1nc2sc3c(SCC(=O)NCc4ccco4)ncnc3c2c2c1CCC2	POLI inh inconclusive, Pol kappa inh 79µM, POLB inh 22µM, POLH inh 6.3µM, PI5P4Ka inh inconclusive, WRN inhibitor inconclusive
O=C(O)CC/C(=C\c1cc([N+](=O)[O-])ccc1Cl)c1nc2ccccc2s1	none
CCC(C)NC(=O)Nc1ccc(Br)cc1 (stereo unspecified)	none
O=C(NCc1ccco1)C1CC2CCC1C2 (stereo unspecified)	POLI inh 89.1µM (no result: PI5P4Ka inh)
Oc1c(Br)cc(Br)cc1CNc1cccc2cccnc12	POLI inh inconclusive, Pol kappa inh inconclusive, POLB inh 44.7µM
c1ccc2c(CCc3c[nH]c4ccccc34)ccnc2c1	none (no result: POLB inh, POLH inh, PI5P4Ka inh, WRN inhibitor)
Cc1cccc(Cc2cnc(N3C(=N)SC(c4ccccc4)C3=O)s2)c1 (stereo unspecified)	PI5P4Ka inh -55
COc1ccc(C(=O)Nc2ccc(OC)c([N+](=O)[O-])c2)cc1Br	POLB inh 20µM, POLH inh inconclusive
O=C(Nc1nc2c(F)cc(F)cc2s1)C1CC(=O)N(Cc2ccco2)C1 (stereo unspecified)	POLI inh 28.2µM, Pol kappa inh inconclusive, POLB inh 28.2µM, POLH inh 50.1µM, PI5P4Ka inh inconclusive
CC(=O)Nc1sc(C)c(C)c1C(=O)OCC(=O)N(Cc1ccccc1)C(C)C	none (no result: POLB inh)
CCn1c2ccccc2c2cc(/C=N/n3c(-c4cc(C)[nH]n4)n[nH]c3=S)ccc21	POLI inh inconclusive, POLB inh 50µM, POLH inh inconclusive, PI5P4Ka inh -60
CNc1ccc(-c2cccc(CO)c2)cn1	none (no result: POLI inh, Pol kappa inh, POLB inh, POLH inh)
O=C(CSCc1ccccc1Cl)N1CCN(c2ccc(Cl)cc2)CC1	none (no result: PI5P4Ka inh, WRN inhibitor)
O=C1C=C(O)CC(c2ccc(Cl)cc2)C1 (stereo unspecified)	POLB inh 50µM, POLH inh inconclusive
O=C1c2cccc3cc([N+](=O)[O-])cc(c23)C(=O)N1/N=C/c1ccc(O)cc1O	POLI inh inconclusive, Pol kappa inh inconclusive, POLB inh 40µM, POLH inh 50µM, PI5P4Ka inh inconclusive, WRN inhibitor inconclusive
Cc1ccc(-c2csc3ncnc(SCc4ccc(C(=O)O)cc4)c23)cc1	POLB inh inconclusive, POLH inh 79µM
Cc1ccc(S(=O)(=O)NCc2ccccc2)cc1C(=O)NCC1CCCO1 (stereo unspecified)	POLI inh inconclusive, POLH inh inconclusive (no result: POLB inh)
Cc1cccc(NC(=O)C(Cc2ccccc2)NS(=O)(=O)c2ccc3c(c2)c(=O)n(C)c(=O)n3C)c1 (stereo unspecified)	none (no result: PI5P4Ka inh, WRN inhibitor)
CN(C(=O)CSc1nncn2c1cc1occc12)c1ccccc1	none (no result: PI5P4Ka inh, WRN inhibitor)
O=C(O)CSc1nc(-c2ccccc2)nc2c1oc1ccccc12	none
O=C(COc1ccccc1/C=C1\SC(=O)NC1=O)Nc1ccccc1	POLI inh inconclusive, POLH inh 18µM, PI5P4Ka inh inconclusive, WRN inhibitor inconclusive
Cc1ccc(/C=C2/NC(=O)N(c3ccccc3)C2=O)o1	none (no result: PI5P4Ka inh)
N#Cc1c(-c2ccco2)cc(-c2ccc(F)cc2)nc1N	POLI inh inconclusive, POLH inh inconclusive, PI5P4Ka inh -64, WRN inhibitor inconclusive
CSCCC(NC(=O)OCc1ccccc1)NC(=O)OCc1ccccc1	none (no result: POLI inh, Pol kappa inh, POLB inh, POLH inh)
N#Cc1c(N2CCCC(O)C2)nc(N)c2c(N)nc3c(c12)CC(=O)N3C12CC3CC(CC(C3)C1)C2 (stereo unspecified)	POLI inh inconclusive (no result: PI5P4Ka inh)
